For experiment [1], the target named is Cytochrome P450 2D6 (Homo sapiens) (UniProt P10635). Nature of the experiment: Cytochrome P450 family 2 subfamily D member 6 (CYP2D6) small molecule antagonists: luciferase biochemical (cell-free) qHTS assay (AID 1645840; active = well fitted curve in the direction sought with a large enough effect in the repeat runs; an effect the other way counts as inactive or inconclusive; also: nearly all actives have a fitted effect of over 55% in size). Conditions: P450-Glo CYP2D6 enzyme, luciferin luminescence, 1 h; series mostly up to 57.4 µM. The method in brief: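 P450-Glo luminescent screen: recombinant CYP2D6 enzyme–proluciferin substrate mix preincubated with compound 10 min at room temperature, then NADPH regeneration added for 1 h at room temperature. Detection reagent added for 20 min; luciferin light read as relative luminescence units.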
Sequence of Cytochrome P450 2D6 (Homo sapiens) (P10635 whole entry, looked up): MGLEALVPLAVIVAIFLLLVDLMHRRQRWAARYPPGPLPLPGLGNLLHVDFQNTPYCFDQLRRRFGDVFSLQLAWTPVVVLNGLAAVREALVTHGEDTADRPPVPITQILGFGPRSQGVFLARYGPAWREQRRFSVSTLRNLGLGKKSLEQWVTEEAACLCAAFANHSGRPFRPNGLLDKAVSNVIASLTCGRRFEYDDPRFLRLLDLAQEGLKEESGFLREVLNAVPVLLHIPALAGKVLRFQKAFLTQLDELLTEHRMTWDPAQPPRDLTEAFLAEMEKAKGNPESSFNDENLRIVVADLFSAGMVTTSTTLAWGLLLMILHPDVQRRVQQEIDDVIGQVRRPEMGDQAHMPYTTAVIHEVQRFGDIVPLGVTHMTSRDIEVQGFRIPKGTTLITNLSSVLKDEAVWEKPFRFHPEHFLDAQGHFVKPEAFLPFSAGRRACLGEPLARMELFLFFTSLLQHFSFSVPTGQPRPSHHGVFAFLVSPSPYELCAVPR
In general terms: Quantitative high-throughput screening tests each substance at several concentrations.

Experiment [2] addresses Cytochrome P450 2C9 (Homo sapiens) (UniProt P11712). Nature of the experiment: Cytochrome P450 family 2 subfamily C member 9 (CYP2C9) small molecule antagonists: luciferase biochemical (cell-free) qHTS assay (AID 1645842; active = well fitted curve in the direction sought with a large enough effect in the repeat runs; an effect the other way counts as inactive or inconclusive; also: nearly all actives have a fitted effect of over 55% in size; also: potency is read from the fitted curve at half-maximal effect). To be noted: P450-Glo CYP2C9 enzyme assay, luciferin luminescence; series mostly up to 57.4 µM. The procedure, abridged: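 Luminescence, after 20 min with luciferin detection reagent, reflected CYP2C9 turnover during a 1 h NADPH-driven reaction at 37C. Enzyme-substrate mix contained 0.4% bovine serum albumin and was preincubated with compound 10 min at room temperature.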

Another experiment deals with AS120. The experiment is described as follows: qHTS profiling for inhibitors of Plasmodium falciparum proliferation (AID 504749). Also: nearly all actives have a fitted effect of over 60% in size. To be noted: P. falciparum in erythrocytes, SYBR Green DNA, 72 h; series mostly up to 28.7 µM. The method in brief: (§1)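 Parasite proliferation within erythrocytes, 72 h exposure. Endpoint: SYBR Green I fluorescence after overnight lysis at room temperature. Controls: 0.29 uM artemisinin, DMSO.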

The test system of the next experiment is ATS189. The description is as above. Conditions: P. falciparum in erythrocytes, SYBR Green DNA, 72 h; series mostly up to 28.7 µM. The procedure, abridged:
as §1

The next experiment concerns CP185. Described as above. Conditions: P. falciparum in erythrocytes, SYBR Green DNA, 72 h; series mostly up to 28.7 µM. The method in brief:
as §1

A further experiment deals with CP192. Described as above. Conditions: P. falciparum in erythrocytes, SYBR Green DNA, 72 h; series mostly up to 28.7 µM. The method in brief:
as §1

Another experiment deals with CP194. The experiment is described as above. To be noted: P. falciparum in erythrocytes, SYBR Green DNA, 72 h; series mostly up to 28.7 µM. The method in brief: as §1
In the next experiment the test system is CP201. Described as above. Conditions: P. falciparum in erythrocytes, SYBR Green DNA, 72 h; series mostly up to 28.7 µM. The procedure, abridged:
as §1

The next experiment deals with CP237. The description is as above. Conditions: P. falciparum in erythrocytes, SYBR Green DNA, 72 h; series mostly up to 28.7 µM. The method in brief: as §1
In the next experiment the test system is CP238. Described as above. To be noted: P. falciparum in erythrocytes, SYBR Green DNA, 72 h; series mostly up to 28.7 µM. The procedure, abridged: as §1
Another experiment concerns CP265. Described as above. To be noted: P. falciparum in erythrocytes, SYBR Green DNA, 72 h; series mostly up to 12.8 µM. The procedure, abridged: as §1
A further experiment relates to CP286. Described as above. Conditions: P. falciparum in erythrocytes, SYBR Green DNA, 72 h; series mostly up to 28.7 µM. The method in brief: as §1
Another experiment concerns CP305. The description is as above. Conditions: P. falciparum in erythrocytes, SYBR Green DNA, 72 h; series mostly up to 28.7 µM. The procedure, abridged:
as §1

Another experiment concerns DIV30. The description is as above. Conditions: P. falciparum in erythrocytes, SYBR Green DNA, 72 h; series mostly up to 28.7 µM. The procedure, abridged:
as §1

The next experiment has as its system GB4. The description is as above. To be noted: P. falciparum in erythrocytes, SYBR Green DNA, 72 h; series mostly up to 28.7 µM. The method in brief: as §1
In another experiment the test system is HB3. The description is as above. To be noted: P. falciparum in erythrocytes, SYBR Green DNA, 72 h; series mostly up to 28.7 µM. The method in brief:
as §1

A further experiment relates to P94_40. Described as above. Conditions: P. falciparum in erythrocytes, SYBR Green DNA, 72 h; series mostly up to 28.7 µM. The procedure, abridged: as §1
Another experiment has as its system TAB109. Described as above. Conditions: P. falciparum in erythrocytes, SYBR Green DNA, 72 h; series mostly up to 12.8 µM. The method in brief:
as §1

A further experiment deals with TAB113. The experiment is described as above. Conditions: P. falciparum in erythrocytes, SYBR Green DNA, 72 h; series mostly up to 28.7 µM. The procedure, abridged:
as §1

The target in experiment [3] is Muscarinic acetylcholine receptor M1 (Rattus norvegicus) (UniProt P08482). Nature of the experiment: qHTS Assay for Antagonists of Acetylcholine Muscarinic M1 Receptor: Measurement of IP-One Response (AID 944). Also: nearly all actives have a fitted effect of over 75% in size. Also: potency is read from the fitted curve at half-maximal effect. Conditions: CHO-M1 cells, IP-One HTRF, antagonist mode; series mostly up to 46.1 µM. The method in brief: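 M1-CHO (rat), 2000 cells/well, overnight recovery; cpd 10 min; carbachol EC80 (200 nM), 30 min, HEPES buffer + 50 mM LiCl pH 7.4; IP-One HTRF, Ex 337, Em 620/665 nm.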
Sequence of Muscarinic acetylcholine receptor M1 (Rattus norvegicus) (P08482 whole entry, looked up): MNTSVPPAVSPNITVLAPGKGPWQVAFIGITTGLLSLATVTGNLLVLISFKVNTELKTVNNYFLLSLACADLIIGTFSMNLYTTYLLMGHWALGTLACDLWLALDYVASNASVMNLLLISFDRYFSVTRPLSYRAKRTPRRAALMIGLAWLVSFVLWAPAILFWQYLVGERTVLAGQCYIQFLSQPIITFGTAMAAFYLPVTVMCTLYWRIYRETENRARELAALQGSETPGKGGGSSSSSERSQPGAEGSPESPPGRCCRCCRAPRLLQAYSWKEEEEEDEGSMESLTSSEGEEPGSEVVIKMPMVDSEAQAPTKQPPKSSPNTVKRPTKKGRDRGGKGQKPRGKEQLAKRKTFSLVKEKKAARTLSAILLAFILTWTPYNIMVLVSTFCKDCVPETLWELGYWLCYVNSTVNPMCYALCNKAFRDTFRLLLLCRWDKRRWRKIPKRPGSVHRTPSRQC

Structures are written as SMILES. Results filed as inconclusive are left out. The source made the active and inactive calls. Unless noted, calls follow the shape of the dose curve; as a rule, active = well fitted curve in the direction sought with a large enough effect; inconclusive = small, poorly fitted or top-dose-only effect, or another doubt; inactive = no such curve, though single readings can be large; an effect the other way counts as inactive or inconclusive.

Sequence of Cytochrome P450 2C9 (Homo sapiens) (P11712 whole entry, looked up): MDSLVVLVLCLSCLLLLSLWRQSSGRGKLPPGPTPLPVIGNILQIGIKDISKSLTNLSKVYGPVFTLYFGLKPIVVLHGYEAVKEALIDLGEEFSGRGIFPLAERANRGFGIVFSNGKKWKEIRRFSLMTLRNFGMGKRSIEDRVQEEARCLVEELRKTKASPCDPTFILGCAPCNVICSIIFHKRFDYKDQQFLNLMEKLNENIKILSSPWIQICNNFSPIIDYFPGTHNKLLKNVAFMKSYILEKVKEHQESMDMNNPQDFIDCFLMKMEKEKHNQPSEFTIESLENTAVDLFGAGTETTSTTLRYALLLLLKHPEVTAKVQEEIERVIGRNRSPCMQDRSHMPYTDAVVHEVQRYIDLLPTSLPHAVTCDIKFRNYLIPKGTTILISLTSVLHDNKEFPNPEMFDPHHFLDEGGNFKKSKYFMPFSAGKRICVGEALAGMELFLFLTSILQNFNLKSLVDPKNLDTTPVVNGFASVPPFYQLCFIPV

Take `N#CC(O[C@@H]1O[C@H](CO[C@@H]2O[C@H](CO)[C@@H](O)[C@H](O)[C@H]2O)[C@@H](O)[C@H](O)[C@H]1O)c1ccccc1` (stereo partly specified): the Potency result in [1] and in experiment [2] was “inactive” each time.

For `C[C@@H](C1CC[C@@]2(O)C3=CC(=O)[C@@H]4C[C@@H](O)[C@@H](O)C[C@]4(C)[C@H]3CC[C@]12C)[C@H](O)CCC(C)(C)O` (stereo partly specified), the Potency entry in experiment [1] and in experiment [2] was “inactive” each time.

As to `Oc1ccc2c3c1O[C@H]1[C@@H](O)CC[C@@]4(O)C(C2)N(CC2CCC2)CCC314` (stereo partly specified), the Potency result in the experiment on AS120, in the experiment with ATS189, with CP185, in the experiment with CP192, in the experiment with CP194 and in the experiment with CP201 was “inactive” in each case. Further, the Potency entry in the experiment with CP237, with CP238, with CP265, with CP286, in the experiment on CP305 and with DIV30 was “inactive” each time. Besides, the Potency result in the experiment with GB4, in the experiment with HB3, in the experiment on P94_40, in the experiment with TAB109 and with TAB113 was “inactive” each time.

Consider `CC(C)(O)C1C2OC(=O)C1[C@]1(O)C[C@H]3O[C@]34C(=O)O[C@H]2[C@]14C` (stereo partly specified) (tested in a mixture with another compound), for which the Potency result with AS120, in the experiment with ATS189, with CP185, in the experiment with CP192, with CP194 and with CP201 was “inactive” in each case. Also, the Potency result with CP237, in the experiment with CP238, in the experiment on CP265, in the experiment on CP286, with CP305 and in the experiment on DIV30 was “inactive” in each case. Also, the Potency result in the experiment on GB4, in the experiment on HB3, in the experiment on P94_40, in the experiment with TAB109 and in the experiment on TAB113 was “inactive” in each case.

For the molecule `C[C@H]1OC[C@@H](C[N+](C)(C)C)O1`, the Potency result in experiment [3] was “inactive”.

With `CCCN(CCC)C(=O)Cc1c(-c2ccc(Cl)cc2)nc2c(Cl)cc(Cl)cn12`, the Potency entry in experiment [3] was “inactive”.

`CCCC[N+]1(C)C2CC(OC(=O)C(CO)c3ccccc3)CC1C1OC12` (stereo unspecified): the Potency entry in the experiment on AS120, with ATS189, in the experiment with CP185, in the experiment with CP192, with CP194 and in the experiment with CP201 was “inactive” in each case. Moreover, the Potency entry in the experiment on CP237, in the experiment with CP238, in the experiment with CP265, in the experiment with CP286, in the experiment with CP305 and in the experiment on DIV30 was “inactive” each time. Also, the Potency entry in the experiment on GB4, in the experiment on HB3, with P94_40, in the experiment on TAB109 and in the experiment with TAB113 was “inactive” in each case.

For the molecule `NCC#Cc1ccccc1`, the Potency result in experiment [3] is “inactive”.

For `CCCCN1C2CCC1CC(OC(c1ccc(F)cc1)c1ccc(F)cc1)C2` (stereo unspecified), in [3], the Potency is 2.24 µM (active).

On to `CCOC(=O)C=C(C)C=CC[C@@H](C)CCCC(C)C`, for which, in experiment [1], the Potency result was “inactive”. Also, in experiment [2], the Potency was 10.7 µM (active).

Source of the values: PubChem BioAssay (NCATS).
